Bioassay records as filed in PubChem BioAssay.
Only some compounds are listed: those with a hit (about 2.9% of all), similar ones and a draw of the others.
EBV LMP1 NFkB: Epstein-Barr LMP1 NF-kappaB reporter inhibition. LMP1-induced NF-kappaB luciferase reporter cells, luminescence. 350,000 tested, 0.69% active. inhibition, % at 12.5 µM; in the data active = inhibition above about 41%; inconclusive = no clear call, values can overlap the other calls;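 note: 0% = neutral control wells and 100% = reference inhibitor control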
Peg3 prom inh-1: Peg3 promoter activity inhibition; 360,000 tested, 1.7% active; inhibition, % at 20 µM; AID 588405; HeLa PEG-Prom luciferase reporter, luminescence, overnight;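 active = inhibition of at least 50% at 20 µM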
KKLEB cytotox: counter-screen for CF NF-kB inhibitors: cytotoxicity; KKLEB CF airway cells viability, ATPlite luminescence, overnight; hits give low values; cells stimulated with P. aeruginosa culture filtrate; 360,000 tested, 0.36% active; activity change (cytotoxicity), % at 5 µM; AID 602141;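 active = corrected activity change at or below -50% at 5 µM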
Shn3 3UTR inh: Schnurri-3 reporter inhibition in Clone20 osteoblasts. Clone20 osteoblast Shn3 3'UTR firefly luciferase, 24 h. inhibition, % at 12.5 µM. 360,000 tested, 0.52% active. AID 588674;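 active = mean inhibition of at least 75% with every replicate also reaching 75%; inconclusive = mean inhibition at least 75% but some replicate below; inactive = mean inhibition below 75%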;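 note: 0% = median of neutral control wells and 100% = pilot-screen positive control compound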
CF NFkB inh: cystic fibrosis NF-kB activation inhibition; KKLEB NF-kB-GFP reporter, PAF-induced, GFP fluorescence overnight; 360,000 tested, 0.86% active; inhibition, % at 5 µM;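 active = at least 50% inhibition at 5 µM, scaled per plate between neutral and stimulator controls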;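 note: PAF is a Pseudomonas aeruginosa culture filtrate used as stimulus; plate controls were PAF-stimulated DMSO wells for no effect and unstimulated DMSO wells for full effect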
HIF-2a block: HIF-2a inhibition | 786-0 RCC cells HIF-2a reporter, luciferase luminescence, overnight | inhibition, % at 18.8 µM | 360,000 tested, 0.72% active | AID 624352;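 active = inhibition of the luminescence signal of 40% or more relative to plate controls, in a single-dose primary screen at 18.75 µM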
Peg3 prom inh-2: confirmation of Peg3 promoter inhibitors; HeLa PEG-Prom luciferase reporter, luminescence, overnight; inhibition, % at 20 µM; AID 602417; 1,300 tested, 84% active; shares compounds with Peg3 prom inh-1;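 active = at 20 µM dose, 40% or more inhibition averaged across four replicates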
Starred values were filed as active, the others as inactive; ? = inconclusive; / = not tested or not shown.

SMILES	EBV LMP1 NFkB	Peg3 prom inh-1	KKLEB cytotox	Shn3 3UTR inh	CF NFkB inh	HIF-2a block	Peg3 prom inh-2
COCCNC(=O)C(c1ccc(O)cc1)N(Cc1cccs1)C(=O)CCC(=O)Nc1ccccn1 (stereo unspecified)	-1.6	2.4	2.9	-0.1	6.0	6.6	/
CC(C)c1ccc(NC(=O)CN2CCN(C(=O)C3CCCO3)CC2)cc1 (stereo unspecified)	-2.7	6.2	0.2	11.9	-12.7	3.3	/
CCC(=C(c1ccc(OC)cc1)c1ccc(OC)cc1)c1cn(CC(O)CN2CCN(C)CC2)c2ccccc12 (stereo unspecified)	-1.9	104.7*	-24.7	17.9	21.1	11.9	100.8*
Cc1sc2nc(C(C)C)nc(SCC(=O)NCc3ccco3)c2c1C	1.2	59.0*	-9.5	10.8	-6.5	20.6	31.5
O=C(O)/C=C/C(=O)c1c(-c2ccccc2)[nH]c2ccccc12	1.0	15.4	3.1	3.3	9.1	21.5	/
O=C(O)c1cccc(COc2ccc3c(c2)CCC3)c1	84.6*	85.0*	-4.2	77.2	11.0	88.2*	72.5*
Cc1ccc(-c2cn3cccnc3n2)cc1NC(=O)c1c(-c2ccccc2Cl)noc1C	-15.0	28.2	-6.1	0.4	8.1	6.6	/
O=C1OCC2=C1C(c1ccc(F)cc1)c1cc3c(cc1N2)OCCO3 (stereo unspecified)	-6.4	-1.1	-27.9	26.0	63.3*	32.0	/
CC(C)Cn1c(SC(C)C(=O)Nc2ccc3c(c2)OCCO3)nc2ccccc2c1=O (stereo unspecified)	16.2	19.6	16.6	9.9	2.6	0.7	/
O=C(N/N=C/c1cccc([N+](=O)[O-])c1)C1CC1c1ccccc1 (stereo unspecified)	6.2	-1.7	13.9	5.8	-5.8	8.8	/
Cc1ccc(-c2cc3c(nn2)-c2ccccc2C3=O)cc1	65.1*	76.1*	-74.6*	80.5	-3.2	26.9	66.6*
O=C(Nc1ccccc1Oc1ccccc1)C1=COCCO1	-6.2	7.7	-17.6	7.5	8.9	-7.2	/
CCOC(=O)c1c(NC(=O)Cc2ccccc2)sc2c1CC(C)(C)NC2(C)C	4.0	21.2	-21.8	6.1	9.7	0.6	/
CCCC(=O)NC(c1ccc(N(C)C)cc1)c1ccc2cccnc2c1O (stereo unspecified)	46.7*	56.6*	-3.0	91.1*	16.4	8.0	68.2*
Oc1ccc2ccccc2c1N=Nc1ccccn1	63.0*	8.7	3.0	94.9*	-14.8	-70.3	/
Cc1sc(NC(=O)c2ccco2)c(C(c2cccnc2)N2CCC(C)CC2)c1C (stereo unspecified)	12.0	14.9	-7.1	-13.1	14.4	24.0	/
COc1ccccc1CN(C)C(=O)c1cc(-c2cccs2)nc2ccccc12	2.9	69.0*	-3.9	10.9	-9.7	9.3	81.2*
Cc1nccn1CC(=O)N/N=C/c1ccccc1O	2.7	-0.2	15.5	/	-23.8	1.1	/
COc1ccccc1N1CCN(C(=O)C(Sc2ccccc2)c2ccccc2)CC1 (stereo unspecified)	-7.3	52.4*	14.2	9.0	2.5	23.8	40.9*
OC(c1ccccc1)(c1ccccc1)C1CCN(CCCOc2cccc(OC(F)(F)F)c2)CC1	/	/	/	/	/	11.5	/
Cc1ccc(C(=O)Nc2cc3ccccc3oc2=O)cc1	79.3*	90.3*	-45.5	81.4	18.0	49.1*	61.7*
CCCCNS(=O)(=O)c1ccc(NS(=O)(=O)c2c(C)cc(C)cc2C)cc1	2.8	17.5	6.5	-0.1	5.9	10.6	/
CC(=O)c1ccc(Nc2nc(C(N)Cc3ccc(Cl)cc3)cs2)cc1 (stereo unspecified)	/	56.2*	-17.4	9.0	-18.9	0.7	72.3*
Cc1ccc(C(=O)Nc2cnc3ccccc3c2)cc1	78.6*	99.0*	-20.4	86.4*	-5.3	83.9*	94.1*
CCOC(=O)c1sc2nc(CSc3ccccc3)nc(N3CCCN(C)CC3)c2c1C	-15.3	64.8*	-13.2	5.0	12.1	9.4	94.1*
SMILES	EBV LMP1 NFkB	Peg3 prom inh-1	KKLEB cytotox	Shn3 3UTR inh	CF NFkB inh	HIF-2a block	Peg3 prom inh-2
COc1ccc(C(=O)c2sc(Nc3cccc(OC)c3)c(C(=O)Nc3cccc(C)c3C)c2N)cc1	4.2	97.2*	-34.9	69.0	27.2	6.7	33.6
c1ccc(CCNc2nc(-c3ccncc3)nc3ccccc23)cc1	-3.8	56.2*	-24.6	16.2	8.6	17.3	69.3*
Cc1ccc(C2=NC(=O)/C(=C/c3cc(O)c(O)c(Br)c3)S2)cc1	-4.2	67.4*	-6.2	-12.5	-7.4	13.3	67.0*
CC1=C(CC[C@@H](C)CO)OC2CC3C4CCC5CC(O)CCC5(C)C4CC(=O)C3(C)C12 (stereo partly specified)	-5.6	64.9*	-16.8	19.1	-6.6	-30.8	58.1*
COc1cc(-c2nnc(NC(=O)CCS(=O)(=O)c3ccccc3)o2)cc(OC)c1OC	1.3	-55.6	2.6	-7.6	2.7	-10.4	/
CCOc1ccc(OCc2cccc(C(=O)O)c2)cc1	83.5*	100.0*	-18.5	88.7*	-1.6	89.5*	95.6*
CCOC(=O)N1CCN(S(=O)(=O)N2CCCC(C(=O)NCc3cc(Br)ccc3OC)C2)CC1 (stereo unspecified)	-1.9	3.9	-1.8	59.1	-12.9	14.9	/
Cc1cccc(-n2cc(-c3ccccc3)c3c(N4CCOCC4)ncnc32)c1	8.3	68.9*	-91.5*	25.1	93.9*	26.7	82.3*
CCCCC(=O)NC(c1ccc(OC)cc1)c1ccc2cccnc2c1O (stereo unspecified)	64.6*	51.9*	5.1	90.6*	-44.1	18.7	69.4*
Cc1cc(C)c2c(N)c3ccccc3nc2n1	-31.3	86.6*	8.7	-36.1	-146.5	14.7	90.5*
COc1ccc2c(c1)sc1nc(-c3ccccc3)cn12	79.6*	85.1*	-96.2*	?	22.4	78.4*	73.9*
CSc1ccc(CN2CCN(C(=O)c3ccncc3)CC2)cc1	16.1	16.3	-14.2	11.4	6.1	-5.3	/
COc1ccc(NC(=O)c2cc3ccccc3oc2=O)cc1	73.4*	55.4*	-19.8	36.6	-25.9	-2.2	33.7
Cc1nn(C)c(Cl)c1CN1CCC(CO)(CCOc2ccccc2)CC1	0.3	6.6	-0.8	36.3	-0.1	5.4	/
CCCCCc1cc(=O)oc2c(C(CCN(CC)CC)c3ccc(OC)cc3)c(OC)cc(OC)c12 (stereo unspecified)	-2.7	101.0*	-8.3	-14.6	2.9	18.8	/
COc1ccccc1C(=O)Nc1nc2ccccc2[nH]1	88.0*	97.8*	-73.6*	91.4*	-6.5	93.4*	91.8*
COCCn1c(C)cc(C(=O)COC(=O)c2cccc(O)c2)c1C	82.1*	74.6*	-4.1	53.5	-7.6	37.9	68.3*
CC(=O)NNC(=O)c1nc(-c2ccccc2)c(C)o1	7.1	-0.2	-0.6	0.9	6.8	1.3	/
